Assay results published in the supplement of paper PMC6555819.

Key:
Test in all cases: PBM binding z-score (relative to random genomic background probes); higher = stronger binding; sequences stand for … in GC…GCGATTGACAGCGTAGAATGAAGG
[1] = system: FXR:RXRa (NR concentration 270 nM, RXRa partner concentration 90 nM)
Procedure, shortened: (§1)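 For binding z-scores, the reference was random background probes on custom Agilent 4×180K protein-binding microarrays. These arrays were incubated 1 h with ligand-free nuclear receptor dimers in PBS pH 7.4, 2% milk, 0.02% Triton X-100, 1 mM DTT, 0.2 mg/mL BSA and 0.4 mg/ml salmon testes DNA. Fluorescence was scanned after antibody detection of each partner (one per run) and regression-normalized.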

[2] = system: LXRa:RXRa (NR concentration 270 nM, RXRa partner concentration 90 nM)
Procedure, shortened: as §1

[3] = system: LXRa homodimer (NR concentration 270 nM)
Procedure, shortened: as §1

[4] = system: LXRb:RXRa (NR concentration 270 nM, RXRa partner concentration 90 nM)
Procedure, shortened: as §1

[5] = system: LXRb homodimer (NR concentration 270 nM)
Procedure, shortened: as §1

[6] = system: PPARa:RXRa (NR concentration 270 nM, RXRa partner concentration 90 nM)
Procedure, shortened: as §1

[7] = system: PPARg:RXRa (NR concentration 180 nM, RXRa partner concentration 90 nM)
Procedure, shortened: as §1

[8] = system: PPARg:RXRa 270nM:90nM, anti-RXR (NR concentration 270 nM, RXRa partner concentration 90 nM)
Procedure, shortened: as §1

[9] = system: PPARg:RXRa 30nM:10nM, anti-RXR (NR concentration 30 nM, RXRa partner concentration 10 nM)
Procedure, shortened: as §1

[10] = system: PPARg:RXRa 90nM:30nM, anti-RXR (NR concentration 90 nM, RXRa partner concentration 30 nM)
Procedure, shortened: as §1

[11] = system: PPARg:RXRa DBDmut IVT, anti-RXR (DBD mutation: RXRa K156A/R161A, NR concentration 270 nM, RXRa partner concentration 90 nM)
Procedure, shortened: as §1

[12] = system: PPARg:RXRa IVT, anti-PPARg (NR concentration 270 nM, RXRa partner concentration 90 nM)
Procedure, shortened: as §1

[13] = system: PPARg DBDmut:RXRa IVT, anti-PPARg (DBD mutation: PPARg1 K132A/R137A, NR concentration 270 nM, RXRa partner concentration 90 nM)
Procedure, shortened: as §1

[14] = system: PPARg DBDmut IVT, anti-PPARg (DBD mutation: PPARg1 K132A/R137A, NR concentration 270 nM)
Procedure, shortened: as §1

[15] = system: PPARg homodimer (NR concentration 180 nM)
Procedure, shortened: as §1

[16] = system: PXR:RXRa (NR concentration 270 nM, RXRa partner concentration 90 nM)
Procedure, shortened: as §1

[17] = system: PXR homodimer (NR concentration 270 nM)
Procedure, shortened: as §1

[18] = system: RARa:RXR (NR concentration 270 nM, RXRa partner concentration 90 nM)
Procedure, shortened: as §1

[19] = system: RARa homodimer (NR concentration 270 nM)
Procedure, shortened: as §1

[20] = system: RARb:RXRa (NR concentration 270 nM, RXRa partner concentration 90 nM)
Procedure, shortened: as §1

Sequence | PBM binding z-score [1] | PBM binding z-score [2] | PBM binding z-score [3] | PBM binding z-score [4] | PBM binding z-score [5] | PBM binding z-score [6] | PBM binding z-score [7] | PBM binding z-score [8] | PBM binding z-score [9] | PBM binding z-score [10] | PBM binding z-score [11] | PBM binding z-score [12] | PBM binding z-score [13] | PBM binding z-score [14] | PBM binding z-score [15] | PBM binding z-score [16] | PBM binding z-score [17] | PBM binding z-score [18] | PBM binding z-score [19] | PBM binding z-score [20]
TCTTGGAGATCAATAGAGGTTAAGAAAGTGCGCT | 1.28 | 3.82 | 0.422 | 2.09 | -0.451 | 1.94 | -0.159 | 1.27 | 2.09 | 1.59 | 0.87 | 0.273 | 0.0631 | -0.22 | 0.19 | 3.33 | -0.00174 | 1.94 | 0.245 | 0.9
TAGCCTAGGTCTTGGGCCAGTATACCACGCGAAC | -0.302 | -0.359 | -0.58 | -0.334 | -0.384 | -0.242 | 0.0651 | -0.286 | -0.619 | -0.51 | -0.718 | -0.4 | -0.0485 | -0.703 | -0.0751 | -0.448 | -0.379 | -0.298 | -0.982 | 0.162
AATACAGGGTTATCGTAGGCCAGAGTACGCACAG | 1.75 | 5.85 | 0.204 | 2.68 | 0.3 | 2.55 | 1.75 | 1.35 | 0.668 | 0.954 | 0.539 | 1.12 | 0.626 | 0.739 | 0.97 | 1.59 | -0.0696 | 1.79 | 0.276 | 1.3
CAAACTAGGTCACCGGCAGGTCAAAGTCCGCATG | 5.82 | 5.46 | 3.97 | 4.21 | 0.888 | 5.7 | 9.54 | 7.62 | 5.44 | 7.61 | 8.64 | 8.72 | 2.38 | 0.783 | 4.83 | 5.26 | 0.922 | 6.42 | 1.55 | 4.93
ATATGTAGGTTATCGGGTCATCCAGTTTGCGCAT | 3.4 | 3.29 | 1.73 | 3.26 | 1.22 | 5.15 | 7.35 | 6.27 | 3.9 | 5.79 | 7.5 | 7.73 | 3.61 | 3.11 | 3.09 | 3.98 | 5.45 | 4.35 | 1.79 | 2.96
CCTCCGAGGACAACAGGAGGTCAGAGCTGCCAGA | 1.35 | 2.3 | 2.21 | 1.51 | -0.302 | 2.02 | 0.575 | 0.211 | -0.642 | -0.107 | -0.0648 | 0.335 | -1.15 | -1.76 | 1.29 | 2.17 | 0.291 | 2.7 | -0.117 | 2.88
CCTAGTTGGTCAGGACGTCACACACCGGATATGA | -0.0966 | 0.0885 | 0.373 | -0.0236 | 0.306 | -0.286 | 0.962 | 0.0606 | -0.177 | 0.147 | 0.48 | 0.458 | 0.41 | 0.0179 | 0.77 | -0.123 | 0.484 | -0.000234 | 1.44 | 0.721
CCGAGCAGGCCAGGGTCACTCAAGCATTTCGCTT | 2.23 | 1.75 | -0.467 | 2.16 | -1.08 | 2.97 | 0.393 | 1.19 | -0.201 | 0.482 | -0.216 | 0.461 | -1.99 | -1.55 | 1.51 | 2.78 | -0.479 | 3.47 | -0.256 | 2.65
GCTAGCAGGCCATTTGGGTCAGTCAATGACGGGC | -0.0631 | -0.302 | -0.489 | -0.399 | -1.6 | 0.666 | 0.221 | -0.137 | -0.663 | -0.371 | 1.4 | 1.05 | -0.511 | -1.16 | -0.0651 | -0.047 | 0.065 | 0.213 | -1.59 | 1.12
TTACCAAGGTTAGCTGAGGTCGTTGATCCAACTC | 2.11 | 4.83 | 0.313 | 2.51 | -0.743 | 2.24 | -0.0441 | 0.6 | 0.0802 | 0.486 | 0.191 | 0.594 | -0.413 | -0.849 | 0.103 | 5.71 | 1.46 | 2.83 | -0.023 | 2.1
TGAATGAGGTTAAAGATAAGGGAACGTGGCGTCG | 2.65 | 2.28 | 0.104 | 1.5 | 0.393 | 3.54 | 2.88 | 3.98 | 1.97 | 3.5 | 2.35 | 2.62 | 1.71 | 0.597 | 0.427 | 1.37 | 0.106 | 2.09 | -0.181 | 2.04
GCTAGCAGGCCATTTGGGTCACTCTATGACGGGC | 0.0268 | -0.16 | -0.53 | -0.351 | -0.817 | 0.925 | 0.594 | 0.327 | -0.547 | -0.167 | 2.04 | 2.04 | -0.319 | -0.713 | -0.345 | 0.138 | -0.0419 | 0.546 | -0.641 | 1.27
GCATATAGGTAATACAAGGTGCAAGTCCGATTGT | -0.133 | -0.156 | -0.264 | -0.333 | -0.455 | 0.617 | 0.975 | 0.986 | 0.152 | 0.648 | 3.88 | 2.81 | 0.731 | 0.109 | 0.579 | -0.0713 | 0.191 | 0.538 | 0.49 | -0.282
CCTCGGAGGATAACAGGAGGTCAGAGCTGCCAGA | 0.758 | 2.44 | 2.34 | 1.24 | -0.35 | 1.61 | 0.275 | -0.114 | -0.739 | -0.596 | -0.616 | 0.0476 | -0.938 | -1.92 | 1.75 | 1.78 | 0.657 | 2.39 | 0.565 | 1.99
